Our source for the composite z-score and z-score values is PubChem BioAssay.

The test system of test [1] is Human papillomavirus type 1a protein E7 (residues 44-93). The experiment in a line: HPV1a E7 fragment binders on microarrays, primary screen, biochemical, small-molecule microarray, residues 44-93, 635 nm fluorescence (AID 1108).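 Also: E7 fragment applied at 1 µg/mL in TBST for 1 h at 4 C; score combines spot fluorescence with its signal to noise ratio.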 As to conditions: small-molecule microarray binding, fluorescence 635 nm; higher = more signal.
The nature of test [2]: modulators of HCV replicon luciferase signal, primary screen, HCV replication inhibitor project, Huh7 cells, luciferase reporter (AID 1109).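 Also: huh7 hepatoma cells harbouring a luciferase neomycin HCV replicon reporter; luciferase luminescence as measure of HCV replicon replication; test concentration not given here.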 The conditions noted are these: 48 h, higher = more signal. (A replicon is a self-replicating genome or part of one, used to study replication in cells.)
Test [3] deals with Left-right determination factor 2 (Homo sapiens) (UniProt O00292). The experiment in a line: LEFTY2 binders on small-molecule microarrays, primary screen, biochemical, small-molecule microarray, 635 nm fluorescence scan (AID 1110). As to conditions: LEFTY2 binding, higher = more signal.
Sequence of Left-right determination factor 2 (Homo sapiens) (O00292 whole entry, looked up): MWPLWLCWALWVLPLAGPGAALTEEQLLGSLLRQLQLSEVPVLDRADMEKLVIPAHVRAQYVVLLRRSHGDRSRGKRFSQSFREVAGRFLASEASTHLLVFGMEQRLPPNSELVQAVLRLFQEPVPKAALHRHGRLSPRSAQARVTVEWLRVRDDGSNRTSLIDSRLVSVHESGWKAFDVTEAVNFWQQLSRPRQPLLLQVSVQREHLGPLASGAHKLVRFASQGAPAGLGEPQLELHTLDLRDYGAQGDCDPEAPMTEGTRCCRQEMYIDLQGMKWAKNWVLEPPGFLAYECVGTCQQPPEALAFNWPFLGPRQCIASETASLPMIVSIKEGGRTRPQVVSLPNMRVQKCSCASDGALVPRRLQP
In test [4] the target is Calmodulin-1 (Homo sapiens) (UniProt P0DP23). The experiment in a line: CALM1 binders on microarrays, EGTA buffer, profiling panel, biochemical, small-molecule microarray, Cy5-labelled CALM1 (AID 1111).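 Also: labelled calmodulin applied in Tris saline Tween buffer holding calcium plus EGTA and DTT.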 The conditions noted are these: Cy5-CALM1 binding fluorescence, higher = more signal.
For test [5] the target is unchanged. The experiment in a line: calcium-bound CALM1 binders on microarrays, profiling panel, artefact control for SMM control-protein annotation, biochemical, small-molecule microarray, Cy5-labelled CALM1, plus calcium (AID 1112).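 Also: score merges spot fluorescence with signal to noise from triplicate slides.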 The conditions noted are these: Cy5-CALM1 binding fluorescence, higher = more signal.
A short description of test [6]: small-molecule microarray binders of probe aWnt5a, primary screen, biochemical, biotinylated probe, 635/667 nm fluorescence (AID 1113).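 Also: score merges 667 nm fluorescence intensity with signal-to-noise per printed feature.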 The conditions noted are these: higher = more signal.
Test [7] in a line: small-molecule microarray binders of probe aShh, primary screen, biochemical, biotinylated probe, 635/667 nm fluorescence (AID 1114).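 Also: probe is biotin-labelled aShh protein from a stem cell growth factor screen; measures binding of labelled protein to compounds printed on the slide; score merges feature fluorescence at 667 nm with signal-to-noise.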 As to conditions: higher = more signal.
Test [8] can be described thus: small-molecule microarray binders of probe aNog, primary screen, biochemical, biotinylated probe, 635/667 nm fluorescence (AID 1115).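 Also: probe is biotinylated aNog protein used at 0.15 µg/mL for 1 h at 4 C; z-score combines 667 nm fluorescence of each spot with its signal to noise.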 As to conditions: higher = more signal.
Test [9] concerns the target Torsin-1A-interacting protein 1 (Homo sapiens) (UniProt Q5JTV8). The experiment in a line: LAP1 binders from COS7 cell lysate, primary screen, small-molecule microarray, 635/667 nm fluorescence (AID 1116). The conditions noted are these: COS7-hLAP1 lysate binding, 635 nm fluorescence, higher = more signal.
For test [10], the target named is Alpha-bungarotoxin (Bungarus multicinctus) (UniProt P60615). The experiment in a line: alpha-bungarotoxin binders on microarray, profiling panel, artefact control for SMM control protein annotation, biochemical, small-molecule microarray, Alexa647 label, 635/667 nm fluorescence (AID 1117). As to conditions: alpha-BTX-A647 binding fluorescence, higher = more signal.
Sequence of Alpha-bungarotoxin (Bungarus multicinctus) (P60615 whole entry, looked up): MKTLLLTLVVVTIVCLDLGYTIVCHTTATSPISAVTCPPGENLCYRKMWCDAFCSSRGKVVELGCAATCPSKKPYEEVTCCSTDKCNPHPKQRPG

Sequence of Torsin-1A-interacting protein 1 (Homo sapiens) (Q5JTV8 whole entry, looked up): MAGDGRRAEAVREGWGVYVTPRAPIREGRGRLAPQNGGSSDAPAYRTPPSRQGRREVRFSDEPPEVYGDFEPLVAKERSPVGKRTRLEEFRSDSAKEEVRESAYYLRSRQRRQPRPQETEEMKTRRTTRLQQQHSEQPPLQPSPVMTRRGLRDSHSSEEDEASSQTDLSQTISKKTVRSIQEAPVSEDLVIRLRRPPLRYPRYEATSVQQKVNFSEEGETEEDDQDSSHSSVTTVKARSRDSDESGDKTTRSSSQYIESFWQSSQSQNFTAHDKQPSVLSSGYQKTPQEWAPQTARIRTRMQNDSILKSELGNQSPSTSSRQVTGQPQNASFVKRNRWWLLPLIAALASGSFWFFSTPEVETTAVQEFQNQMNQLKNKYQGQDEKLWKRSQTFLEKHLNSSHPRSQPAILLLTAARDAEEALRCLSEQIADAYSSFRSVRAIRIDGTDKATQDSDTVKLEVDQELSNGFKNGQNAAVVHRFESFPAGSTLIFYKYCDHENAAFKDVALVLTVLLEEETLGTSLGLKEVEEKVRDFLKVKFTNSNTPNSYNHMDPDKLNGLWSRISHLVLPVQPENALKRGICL

Take `Cc1ccc(S[C@]2(C(=O)NCCCN(C)C)CC(=O)N(Cc3cc(C(F)(F)F)cc(C(F)(F)F)c3)[C@@H]2c2ccc(CO)cc2I)cc1`: the composite z-score is -0.0139 in [1]; -0.664 in test [3]; 0.325 in [4]; 0.764 in test [5]; 0.299 in [6]; 0.242 in [7]. The composite z-score was 1.73 in [8], 0.215 in test [9] and 0.0119 in test [10]. In addition, the z-score in test [2] was -2.1.
As to `COC(=O)[C@@]1(Cc2ccc(OC)cc2)[C@H]2c3cc(C(=O)N(C)C)n(Cc4ccccn4)c3C[C@H]2CN1C(=O)c1ccccc1`, the composite z-score was -0.0851 in test [1]; -0.479 in [3]; 2.86 in [4]; 1.41 in test [5]; 0.0859 in test [6]; 0.645 in [7]. For the same molecule, the figures for the composite z-score in test [8], in test [9] and in [10] were 1.86, 3.05 and 1.13, respectively. Moreover, in [2], the z-score was -0.741.
Turning to `C=CCC(OC(C)=O)[C@@H]1[C@@H](N(Cc2ccc(-c3ccccc3)cc2)C(=O)Cc2ccc(OC)cc2)c2cc(OCCCO)ccc2N1C(=O)Cc1ccc2ccccc2c1` (stereo not given in full), the composite z-score is -0.285 in test [1]; -0.305 in [3]; -0.247 in test [4]; 0.831 in test [5]; -0.0297 in test [6]; -0.0769 in test [7]. Besides, the composite z-score in test [8] is -0.366; in test [9], -0.172; in [10], 0.87. The z-score in test [2] was -1.14.
For the molecule `O=C(NCCN1CCOCC1)C1N=C(c2ccc(OCCCO)cc2)N(c2ccccc2)O1` (stereo not given), the composite z-score in [1] is 0.694; in test [3], 1.08; in test [4], 0.745; in [5], -0.177; in test [6] it was 0.139; in [7], -0.0457. Besides, the composite z-score was determined as 0.05 in test [8], 1.68 in test [9] and 1.55 in test [10]. The z-score in [2] was 0.289.
As for `C=CCC(OC(C)=O)[C@@H]1[C@@H](N(Cc2cccc3ccccc23)C(=O)c2ccc(-c3ccccc3)cc2)c2cc(OCCCO)ccc2N1C(=O)c1ccc2ccccc2c1` (stereo not given in full), the composite z-score is 0.564 in test [1]; -0.164 in test [3]; 0.268 in test [4]; 0.544 in test [5]; -0.0196 in test [6]; -0.0709 in test [7]. The results for the composite z-score in [8], in test [9] and in [10] were 0.223, 0.923 and -0.0516, respectively. This molecule came in with a z-score in test [2] of 0.098.
In the case of `CCOC(=O)C[C@H]1[C@H](OC(=O)c2ccc(C(=O)c3ccccc3)cc2)[C@@H](NC(=O)c2ccc3ccccc3c2)c2cc(OCCCO)ccc2N1C(=O)Cc1ccc(OC)cc1`, the composite z-score is 0.86 in test [1]; -0.0254 in test [3]; 1.14 in [4]; 0.187 in test [5]; -0.0405 in test [6]; -0.0553 in [7]. Moreover, the composite z-score in [8] is 0.177; in test [9], 0.669; in test [10], 0.729. The z-score in test [2] was -0.989.
In the case of `CN(C)CCCC[C@@H]1NC(=O)[C@H]2C[C@@H](C(=O)NCCCCCCN)[C@@H](c3ccc(O)cc3)N2C1=O`, the composite z-score came to 1.23 in test [1]; 1.48 in [3]; 1.67 in test [4]; 0.921 in test [5]; 0.257 in [6]; 0.109 in test [7]. Besides, the composite z-score amounted to 1.59 in [8], 1.74 in [9] and 2.75 in test [10]. Besides, in test [2], the z-score came out at 0.251.
`COc1ccc(CCNC(=O)[C@@]2(Sc3ccc(C)cc3)CC(=O)N(C(C)C)[C@@H]2c2ccc(CO)cc2I)cc1`: the composite z-score in test [1] was 0.536; in test [3], -1.09; in test [4], -0.434; in test [5], 0.428; in test [6], -0.225; in test [7] it was -0.0553. For the same molecule, the composite z-score in test [8] was 0.905; in test [9] it was 0.341; in test [10], -0.333. Moreover, the z-score in [2] is -2.41.
Consider `C=CCN1C(=O)[C@]2(O[C@H](CCn3cc([C@H](O)c4ccccc4)nn3)[C@@H]([Si](C)(C)c3ccc(OC)cc3)[C@@H]2C)c2ccccc21`, for which the composite z-score is -1.22 in test [1]; -0.901 in [3]; -0.525 in [4]; 0.227 in [5]; -0.124 in test [6]; -0.0146 in test [7]. Moreover, the composite z-score is -0.223 in test [8], -0.252 in test [9] and -1.56 in [10]. For the same molecule, in [2], the z-score was -2.71.
For `CN1C(=O)C2C=CC(C(O)c3ccccc3)N(N(c3ccccc3)c3ccccc3)C2C1=O` (stereo not given), the composite z-score is -0.364 in test [1]; 0.618 in test [3]; -0.315 in test [4]; -0.717 in test [5]; 0.0181 in [6]; -0.0904 in [7]. The results for the composite z-score in test [8], in test [9] and in [10] were 0.235, 0.911 and 0.514, respectively. Besides, the z-score in test [2] is -0.442.
As for `C=CCN1C(=O)[C@@]2(CC=C)N=C(c3ccc(OCCCO)cc3)O[C@H]2c2ccccc21`, the composite z-score in [1] is 1.41; in [3], 0.984; in test [4], 3.11; in test [5], 0.0457; in test [6], 0.026; in test [7], -0.0886. Moreover, the composite z-score in test [8] worked out at 0.808; in test [9] it was 1.62; in [10] it was 0.951. Also, the z-score in test [2] is -2.48.
With `O=C1c2ccccc2[C@](Cc2ccccc2I)(C(=O)NCC(F)(F)F)[C@H](c2ccc(CO)cc2)N1Cc1ccccc1Cl`, the composite z-score in test [1] was 1.41; in [3] it was -0.141; in [4] it was 1.03; in test [5], 0.512; in test [6], -0.0472; in test [7] it was 0.0632. Further, the composite z-score in test [8] was -0.239; in [9], 0.208; in [10], 0.918. In addition, the z-score in test [2] was -0.798.
Turning to `COC(=O)C(CC#Cc1ccc2c(c1)[C@]1(C(=O)N2)[C@H](c2ccc(OCCO)cc2)N2[C@H](c3ccccc3)[C@H](c3ccccc3)OC(=O)[C@H]2[C@@H]1C(=O)Nc1nc2ccccc2s1)C(=O)OC`, the composite z-score is 1.4 in [1]; 0.582 in [3]; 1.55 in test [4]; 0.489 in test [5]; -0.0195 in [6]; -0.0119 in test [7]. Besides, the results for the composite z-score in test [8], in [9] and in test [10] were -0.267, 1.03 and 1.11, respectively. In addition, the z-score in test [2] was -1.65.
